Of roughly 7,900 targets only a part is listed; those with a hit were picked by preference. About 0.6% of all pairs of compound and target were hits. Unmarked numbers belong to inactive results.
Key:
Test in all cases: log2 fold change, soluble protein after heating vs DMSO (PISA); higher = thermal stabilisation; K562 cells, 10 uM, 30 min; active = over 0.2 and 3.5 SD of the protein, either way, in both replicates (recomputed)
[1] = compound: CS(=O)(=O)c1ccc(-c2cnc(N)c(C(=O)Nc3ccccc3)n2)cc1
Method in brief: (§1)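 K562 cells at 2×10^6 cells/mL were exposed to 10 μM compound for 30 min, then aliquots were heated for 3 min across 48°C-58°C, pooled, and extracted in PBS containing 0.5% NP-40 at 4°C. The supernatant after 21,000xg for 90 min was taken as soluble protein and measured by TMTpro 16plex LC-MS/MS with channel sums equalised. Thermal stability is reported relative to control samples, with values from duplicates. Fold changes are given on a log2 scale.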

crizotinib = compound: C[C@@H](Oc1cc(-c2cnn(C3CCNCC3)c2)cnc1N)c1c(Cl)ccc(F)c1Cl [crizotinib]
Method in brief: as §1

[2] = compound: C[C@@H]1COCCN1C2=NC(=NC(=C2)C3(CC3)S(=O)(=O)C)C4=C5C=CNC5=CC=C4
Method in brief: as §1

[3] = compound: C[C@H](C1=CC=C(C=C1)C(=O)NC2=C3C=CNC3=NC=C2)N
Method in brief: as §1

duvelisib = compound: C[C@H](Nc1ncnc2nc[nH]c12)c1cc2cccc(Cl)c2c(=O)n1-c1ccccc1 [duvelisib]
Method in brief: as §1

gandotinib = compound: Cc1cc(Nc2cc(CN3CCOCC3)c3nc(C)c(Cc4ccc(Cl)cc4F)n3n2)n[nH]1 [gandotinib]
Method in brief: as §1

tozasertib = compound: Cc1cc(Nc2cc(N3CCN(C)CC3)nc(Sc3ccc(NC(=O)C4CC4)cc3)n2)n[nH]1 [tozasertib]
Method in brief: as §1

[4] = compound: Cc1cc(SCc2sc(-c3ccc(C(F)(F)F)cc3)nc2C)ccc1OCC(=O)O
Method in brief: as §1

doramapimod = compound: Cc1ccc(-n2nc(C(C)(C)C)cc2NC(=O)Nc2ccc(OCCN3CCOCC3)c3ccccc23)cc1 [doramapimod]
Method in brief: as §1

ispinesib = compound: Cc1ccc(C(=O)N(CCCN)[C@@H](c2nc3cc(Cl)ccc3c(=O)n2Cc2ccccc2)C(C)C)cc1 [ispinesib]
Method in brief: as §1

Chain of UniProt P34913 (P34913 whole entry, looked up): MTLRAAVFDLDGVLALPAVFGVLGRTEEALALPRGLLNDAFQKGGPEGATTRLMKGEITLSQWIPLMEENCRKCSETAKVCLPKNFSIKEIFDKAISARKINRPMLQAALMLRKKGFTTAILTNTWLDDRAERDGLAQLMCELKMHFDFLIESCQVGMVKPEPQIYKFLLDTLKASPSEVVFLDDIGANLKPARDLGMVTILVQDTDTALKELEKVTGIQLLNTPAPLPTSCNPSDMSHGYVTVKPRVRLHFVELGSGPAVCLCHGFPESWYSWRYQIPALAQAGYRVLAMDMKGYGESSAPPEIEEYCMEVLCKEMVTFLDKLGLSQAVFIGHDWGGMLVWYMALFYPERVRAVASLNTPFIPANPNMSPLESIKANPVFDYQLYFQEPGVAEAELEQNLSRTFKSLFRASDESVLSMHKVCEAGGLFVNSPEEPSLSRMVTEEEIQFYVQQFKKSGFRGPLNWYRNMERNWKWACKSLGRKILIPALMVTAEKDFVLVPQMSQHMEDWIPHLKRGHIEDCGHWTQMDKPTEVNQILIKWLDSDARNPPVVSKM
Chain of UniProt Q6P1L5 (Q6P1L5 whole entry, looked up): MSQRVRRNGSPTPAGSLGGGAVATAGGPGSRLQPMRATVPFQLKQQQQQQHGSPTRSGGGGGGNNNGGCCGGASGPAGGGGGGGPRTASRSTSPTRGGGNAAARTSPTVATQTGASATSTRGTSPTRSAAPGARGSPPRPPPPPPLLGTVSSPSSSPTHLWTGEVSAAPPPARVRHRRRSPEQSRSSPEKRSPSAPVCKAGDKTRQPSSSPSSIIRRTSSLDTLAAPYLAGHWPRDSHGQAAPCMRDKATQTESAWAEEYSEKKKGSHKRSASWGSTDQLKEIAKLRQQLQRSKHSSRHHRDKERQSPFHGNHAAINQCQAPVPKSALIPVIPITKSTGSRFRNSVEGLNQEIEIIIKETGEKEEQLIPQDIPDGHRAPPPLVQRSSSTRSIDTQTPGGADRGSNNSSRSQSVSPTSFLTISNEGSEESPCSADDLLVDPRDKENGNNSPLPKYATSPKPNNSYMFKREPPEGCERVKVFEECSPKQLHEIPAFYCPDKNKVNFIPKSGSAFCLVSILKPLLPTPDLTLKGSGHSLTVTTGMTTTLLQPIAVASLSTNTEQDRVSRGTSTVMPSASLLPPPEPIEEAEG
Chain of UniProt P25774 (P25774 whole entry, looked up): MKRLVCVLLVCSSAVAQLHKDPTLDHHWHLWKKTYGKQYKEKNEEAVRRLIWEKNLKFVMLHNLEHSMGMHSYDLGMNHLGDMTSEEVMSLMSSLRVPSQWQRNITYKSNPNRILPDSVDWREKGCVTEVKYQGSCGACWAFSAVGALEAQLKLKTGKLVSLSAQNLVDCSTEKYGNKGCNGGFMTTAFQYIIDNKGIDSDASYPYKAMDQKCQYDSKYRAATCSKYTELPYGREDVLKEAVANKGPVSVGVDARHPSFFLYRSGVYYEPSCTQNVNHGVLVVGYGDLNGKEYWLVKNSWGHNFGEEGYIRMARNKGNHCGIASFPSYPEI
Chain of UniProt Q92556 (Q92556 whole entry, looked up): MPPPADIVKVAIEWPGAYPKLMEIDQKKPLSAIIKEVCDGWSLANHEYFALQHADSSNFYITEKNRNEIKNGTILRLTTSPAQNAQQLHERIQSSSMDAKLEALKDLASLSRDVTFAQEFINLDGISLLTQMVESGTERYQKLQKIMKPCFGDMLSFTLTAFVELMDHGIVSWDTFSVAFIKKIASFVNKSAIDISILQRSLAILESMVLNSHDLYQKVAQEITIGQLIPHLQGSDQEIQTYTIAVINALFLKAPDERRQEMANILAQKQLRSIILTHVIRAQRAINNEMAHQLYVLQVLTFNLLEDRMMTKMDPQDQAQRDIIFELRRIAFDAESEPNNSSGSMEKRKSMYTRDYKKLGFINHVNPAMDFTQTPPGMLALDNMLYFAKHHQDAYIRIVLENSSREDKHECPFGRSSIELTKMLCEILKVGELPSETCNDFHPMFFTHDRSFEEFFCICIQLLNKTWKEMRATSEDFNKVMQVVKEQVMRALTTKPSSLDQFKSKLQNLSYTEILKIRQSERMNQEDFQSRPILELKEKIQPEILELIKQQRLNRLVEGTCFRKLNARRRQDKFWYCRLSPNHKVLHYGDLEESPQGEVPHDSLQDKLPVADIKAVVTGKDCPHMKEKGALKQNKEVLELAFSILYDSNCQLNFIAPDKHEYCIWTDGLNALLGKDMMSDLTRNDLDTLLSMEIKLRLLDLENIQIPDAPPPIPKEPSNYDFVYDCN
Chain of UniProt Q8N8J7 (Q8N8J7 whole entry, looked up): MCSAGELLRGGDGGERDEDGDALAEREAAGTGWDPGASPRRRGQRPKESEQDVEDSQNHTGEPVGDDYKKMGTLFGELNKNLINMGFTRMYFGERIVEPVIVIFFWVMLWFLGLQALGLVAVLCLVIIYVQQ
Chain of UniProt O15121 (O15121 whole entry, looked up): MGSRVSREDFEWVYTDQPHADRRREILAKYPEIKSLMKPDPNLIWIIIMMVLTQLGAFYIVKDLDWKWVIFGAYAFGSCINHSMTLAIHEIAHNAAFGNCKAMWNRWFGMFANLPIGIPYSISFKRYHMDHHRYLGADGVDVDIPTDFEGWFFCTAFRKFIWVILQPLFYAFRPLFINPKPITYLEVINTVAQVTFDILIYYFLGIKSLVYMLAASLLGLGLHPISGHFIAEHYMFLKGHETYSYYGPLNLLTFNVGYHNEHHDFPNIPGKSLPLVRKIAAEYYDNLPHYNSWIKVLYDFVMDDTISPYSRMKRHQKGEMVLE
Chain of UniProt Q8NDI1 (Q8NDI1 whole entry, looked up): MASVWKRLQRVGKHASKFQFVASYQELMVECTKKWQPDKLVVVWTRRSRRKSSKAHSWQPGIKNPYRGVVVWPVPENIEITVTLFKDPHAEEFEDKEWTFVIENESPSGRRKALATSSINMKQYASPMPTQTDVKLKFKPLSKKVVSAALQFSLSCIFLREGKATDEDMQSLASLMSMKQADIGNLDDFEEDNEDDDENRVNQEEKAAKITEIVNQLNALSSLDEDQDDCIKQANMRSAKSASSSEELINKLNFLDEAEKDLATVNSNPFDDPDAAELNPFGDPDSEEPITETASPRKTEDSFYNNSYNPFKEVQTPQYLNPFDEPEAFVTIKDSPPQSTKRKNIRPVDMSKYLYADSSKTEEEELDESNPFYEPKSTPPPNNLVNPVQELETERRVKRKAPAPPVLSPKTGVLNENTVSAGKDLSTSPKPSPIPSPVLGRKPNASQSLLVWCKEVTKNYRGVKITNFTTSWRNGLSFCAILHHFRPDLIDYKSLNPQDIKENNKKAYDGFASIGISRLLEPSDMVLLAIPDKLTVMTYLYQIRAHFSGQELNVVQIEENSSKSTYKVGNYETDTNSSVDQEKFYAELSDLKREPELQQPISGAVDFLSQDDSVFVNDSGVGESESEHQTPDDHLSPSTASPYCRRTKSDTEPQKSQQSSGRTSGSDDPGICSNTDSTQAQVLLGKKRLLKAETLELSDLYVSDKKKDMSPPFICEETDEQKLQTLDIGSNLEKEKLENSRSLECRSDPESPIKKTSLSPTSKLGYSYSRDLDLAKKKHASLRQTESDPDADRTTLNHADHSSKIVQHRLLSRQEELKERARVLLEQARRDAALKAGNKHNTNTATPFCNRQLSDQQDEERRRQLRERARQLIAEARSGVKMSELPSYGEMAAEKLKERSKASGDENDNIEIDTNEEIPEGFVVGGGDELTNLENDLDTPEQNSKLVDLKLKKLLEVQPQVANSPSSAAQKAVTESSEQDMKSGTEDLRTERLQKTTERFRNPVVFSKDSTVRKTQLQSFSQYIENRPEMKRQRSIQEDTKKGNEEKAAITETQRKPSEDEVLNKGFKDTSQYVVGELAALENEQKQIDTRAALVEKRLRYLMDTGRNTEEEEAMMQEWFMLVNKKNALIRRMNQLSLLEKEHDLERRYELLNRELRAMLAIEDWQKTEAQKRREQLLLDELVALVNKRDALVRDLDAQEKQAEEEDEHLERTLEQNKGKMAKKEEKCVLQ
Chain of UniProt Q9Y6B2 (Q9Y6B2 whole entry, looked up): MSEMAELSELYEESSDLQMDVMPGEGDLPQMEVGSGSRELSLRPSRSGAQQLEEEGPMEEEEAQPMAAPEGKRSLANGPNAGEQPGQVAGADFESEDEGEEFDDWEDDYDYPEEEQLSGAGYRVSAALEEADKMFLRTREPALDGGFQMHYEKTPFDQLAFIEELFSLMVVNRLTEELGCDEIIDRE
Chain of UniProt Q96RI0 (Q96RI0 whole entry, looked up): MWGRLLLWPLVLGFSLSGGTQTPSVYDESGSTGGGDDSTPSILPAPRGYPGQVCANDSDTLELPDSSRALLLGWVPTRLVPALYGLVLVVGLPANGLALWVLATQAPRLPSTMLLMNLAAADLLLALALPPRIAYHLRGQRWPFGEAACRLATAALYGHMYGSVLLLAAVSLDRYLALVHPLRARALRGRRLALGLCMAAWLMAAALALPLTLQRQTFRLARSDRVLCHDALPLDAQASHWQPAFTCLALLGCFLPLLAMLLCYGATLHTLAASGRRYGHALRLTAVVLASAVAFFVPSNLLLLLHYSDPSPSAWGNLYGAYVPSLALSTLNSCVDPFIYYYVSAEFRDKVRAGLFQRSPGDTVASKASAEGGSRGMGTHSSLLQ
Chain of UniProt P0CG12 (P0CG12 whole entry, looked up): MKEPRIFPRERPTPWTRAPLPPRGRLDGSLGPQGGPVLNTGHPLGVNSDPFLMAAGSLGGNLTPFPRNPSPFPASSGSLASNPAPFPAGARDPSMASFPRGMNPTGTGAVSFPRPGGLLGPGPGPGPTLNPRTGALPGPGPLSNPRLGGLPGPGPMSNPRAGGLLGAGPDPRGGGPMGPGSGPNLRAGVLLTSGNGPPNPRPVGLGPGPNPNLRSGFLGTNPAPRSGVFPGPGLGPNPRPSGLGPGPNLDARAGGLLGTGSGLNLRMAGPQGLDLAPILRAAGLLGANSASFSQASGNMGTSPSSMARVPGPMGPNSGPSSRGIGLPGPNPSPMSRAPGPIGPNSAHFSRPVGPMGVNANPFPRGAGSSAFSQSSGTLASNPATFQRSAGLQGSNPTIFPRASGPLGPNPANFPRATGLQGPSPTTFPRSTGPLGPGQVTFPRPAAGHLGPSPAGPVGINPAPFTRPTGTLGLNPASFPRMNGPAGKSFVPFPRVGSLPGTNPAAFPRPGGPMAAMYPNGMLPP

Target | log2 fold change [1] | log2 fold change (crizotinib) | log2 fold change [2] | log2 fold change [3] | log2 fold change (duvelisib) | log2 fold change (gandotinib) | log2 fold change (tozasertib) | log2 fold change [4] | log2 fold change (doramapimod) | log2 fold change (ispinesib)
EPHX2 (UniProt P34913) | 0.036 | 0.169 | 0.194 | -0.019 | 0.029 | -0.018 | 0.144 | -0.032 | -0.016 | -0.01
FAM118B (UniProt Q9BPY3) | 0.099 | -0.169 | -0.007 | 0.107 |  | -0.101 | 0.019 |  | -0.003 | 0.046
EEF1A1 (UniProt P68104) | 0.081 | 0.001 | -0.022 | -0.474 | -0.048 |  | -0.139 | -0.004 | -0.062 | 0.115
EIF4E2 (UniProt O60573) | 0.151 | -0.018 | -0.027 | 0.085 | 0.037 |  | 0.044 | 0.07 | -0.069 | -0.087
DAG1 (UniProt Q14118) | 0.037 | 0.119 | 0.132 | 0.032 | 0.116 | -0.006 | -0.084 | -0.032 | -0.001 | -0.001
ELAC1 (UniProt Q9H777) | -0.045 | 0.011 | -0.13 | -0.137 | 0.062 | -0.021 |  | 0.004 | 0.007 | 
ELMO1 (UniProt Q92556) | 0.06 | -0.019 | 0 |  | 0.163 |  |  | -0.043 | 0.033 | -0.299
EZH2 isoform 2 (UniProt Q15910) | -0.012 | -0.196 | -0.039 | 0.072 | -0.112 |  | -0.12 | 0.279 | 0.095 | 
EIF2AK3 (UniProt Q9NZJ5) |  | -0.062 | 0.181 | 0.109 | 0.031 | -0.113 | -0.359 | 0.188 | 0.032 | 
EIF4G3 isoform 3 (UniProt O43432) | 0.053 | -0.106 |  | 0.074 | -0.082 |  | -0.013 | 0.075 | 0.013 | -0.02
ELOVL5 isoform 2 (UniProt Q9NYP7) | 0.038 |  | 0.048 | -0.004 | 0.074 | -0.34 | -0.01 | 0.082 |  | -0.311
EID1 (UniProt Q9Y6B2) | -0.14 |  | -0.424 |  |  | 0.275 | -0.142 |  |  | 
DENND1A isoform 6 (UniProt Q8TEH3) |  | -0.231 |  |  |  |  | -0.093 |  | 0.374 | 
FAM117B (UniProt Q6P1L5) |  | 0.563 | 0.007 | -0.021 | -0.381 | -0.164 | -0.175 | 0.257 | 0.21 | -0.057
CYB561A3 isoform 2 (UniProt Q8NBI2) | 0 | -0.05 |  | -0.073 | 0.021 | -0.103 | -0.126 | -0.014 | 0.021 | -0.139
EEF2K (UniProt O00418) |  |  | -0.044 | 0.4 |  | 0.13 |  |  |  | -0.208
FAM135A (UniProt Q9P2D6) | 0.087 |  | 0.038 |  |  |  |  |  |  | 
CWF19L2 (UniProt Q2TBE0) | -0.024 | -0.034 |  | 0.027 | -0.1 | 0.777 (active) | -0.016 | -0.001 | -0.021 | -0.115
DDX46, A0A0C4DG89 |  |  | -0.009 |  |  |  |  |  |  | 
FAM241A (UniProt Q8N8J7) | -0.235 | 0.117 |  | -0.007 | -0.016 | -0.077 | -0.027 | -0.034 | -0.018 | -0.069
DNAL1 (UniProt Q4LDG9) |  | -0.035 | 0.011 | 0.025 | -0.013 |  |  | -0.102 | -0.067 | -0.082
ELOVL7 (UniProt A1L3X0) |  |  | 0.088 | 0.037 | -0.016 |  | -0.018 | 0.025 |  | 
DOLPP1 (UniProt Q86YN1) |  | -0.082 |  | -0.135 |  |  | 0.038 |  | -0.026 | 0.358 (active)
F2RL3 (UniProt Q96RI0) |  |  |  | -0.159 | 0.081 |  | -0.163 | -0.059 |  | 0.004

Target | log2 fold change [1] | log2 fold change (crizotinib) | log2 fold change [2] | log2 fold change [3] | log2 fold change (duvelisib) | log2 fold change (gandotinib) | log2 fold change (tozasertib) | log2 fold change [4] | log2 fold change (doramapimod) | log2 fold change (ispinesib)
EHBP1 (UniProt Q8NDI1) |  |  |  | 0.158 |  | 0.015 | 0.043 |  |  | 
DBNL (UniProt Q9UJU6) |  |  |  | -0.166 |  |  |  |  |  | 
DERPC (UniProt P0CG12) |  | 0.029 |  |  | 0.191 | 0.006 |  | -0.113 | -0.099 | 0.07
FADS1 (UniProt F5GYH4) |  | -0.079 |  |  |  |  | -0.262 |  | 0.106 | 
EDRF1 (UniProt Q3B7T1) | 0.024 |  | 0.055 | -0.008 | 0.129 | 0.098 |  | 0.134 |  | -0.24
DDB1 isoform 2 (UniProt Q16531) | 0.009 |  | 0.118 |  |  | -0.228 |  |  |  | 
DOP1A (UniProt Q5JWR5) |  |  | 0.007 |  |  |  |  |  |  | 
ENTR1 (UniProt Q96C92) |  |  |  |  | 0.003 |  |  | 0.048 |  | 
DHRS13 (UniProt Q6UX07) | 0.107 | 0.127 |  | 0.058 | -0.013 | 0.064 | 0.104 | 0.139 | 0.123 | -0.034
CTSS (UniProt P25774) | -0.007 | 0.063 |  | 0.059 | 0.01 | 0.018 | -0.114 | 0.045 | 0.043 | 0.049
EPHX2 (UniProt E5RI53) |  |  | 0.067 |  |  |  |  |  |  | 
EPHB4 (UniProt P54760) | 0.15 |  |  |  |  |  |  |  |  | -0.016
DENND10 (UniProt Q8TCE6) | 0.046 |  | 0.298 (active) | -0.015 | 0.044 |  | -0.063 | 0.03 |  | -0.021
CYP24A1 (UniProt Q07973) |  | -0.043 |  |  | -0.079 | 0.535 | -0.05 | -0.13 | 0.283 | -0.244
DCAF12 (UniProt Q5T6F0) | -0.101 |  |  |  |  | -0.735 (active) |  |  |  | 
EEF1D isoform 3 (UniProt P29692) |  |  |  |  |  |  | 0.212 |  |  | 
DCAF4 (UniProt Q8WV16) | -0.06 |  | 0.032 |  | -0.302 | 0.07 |  | -0.056 |  | -0.165
DNAJB1 (UniProt M0R128) |  |  |  | -0.018 |  |  | -0.082 |  |  | 
DEGS1 (UniProt O15121) | 0.064 |  | 0.062 | -0.047 | -0.017 | 0.138 | -0.07 | -0.078 |  | 
ERF (UniProt P50548) | 0.173 |  | -0.05 |  |  | -0.29 | -1.2 (active) |  |  | 
EGR1 (UniProt P18146) | 0.063 |  | 0.259 | -0.518 |  | -0.536 | -0.131 |  |  | 0.36
FAM160A2 isoform 2 (UniProt Q8N612) |  | -0.004 | 0.042 | -0.041 | 0.179 | 0.115 | -0.28 | 0.212 | -0.003 | -0.192
DLK1 (UniProt P80370) |  | -0.108 | -0.151 | -0.133 | -0.173 |  |  | -0.058 | 0.002 | 
EIF4G1 (UniProt Q04637) |  |  |  | 0.184 | -0.111 | -0.082 | -0.051 | 0.227 |  | 
